Results as given in PubChem BioAssay AID1970 (National Center for Advancing Translational Sciences (NCATS), 2009).
Results filed as inconclusive are left out. Active and inactive are the calls of the source. Calls follow the shape of the dose curve; as a rule, active = well fitted inhibition curve with a large enough effect; inconclusive = small, poorly fitted or top-dose-only effect; inactive = flat fitted curve, though single readings scatter.

The compounds below were run against Dual specificity protein kinase CLK4 (Homo sapiens) (UniProt Q9HAZ1) (assay: Confirmation Assay for Inhibitors of CDC-like Kinase 4 (Kinase-Glo Assay)). Settings: recombinant Clk4, Kinase-Glo ATP depletion luminescence; series mostly up to 47.7 µM.
Chain of Dual specificity protein kinase CLK4 (Homo sapiens) (Q9HAZ1 whole entry, looked up): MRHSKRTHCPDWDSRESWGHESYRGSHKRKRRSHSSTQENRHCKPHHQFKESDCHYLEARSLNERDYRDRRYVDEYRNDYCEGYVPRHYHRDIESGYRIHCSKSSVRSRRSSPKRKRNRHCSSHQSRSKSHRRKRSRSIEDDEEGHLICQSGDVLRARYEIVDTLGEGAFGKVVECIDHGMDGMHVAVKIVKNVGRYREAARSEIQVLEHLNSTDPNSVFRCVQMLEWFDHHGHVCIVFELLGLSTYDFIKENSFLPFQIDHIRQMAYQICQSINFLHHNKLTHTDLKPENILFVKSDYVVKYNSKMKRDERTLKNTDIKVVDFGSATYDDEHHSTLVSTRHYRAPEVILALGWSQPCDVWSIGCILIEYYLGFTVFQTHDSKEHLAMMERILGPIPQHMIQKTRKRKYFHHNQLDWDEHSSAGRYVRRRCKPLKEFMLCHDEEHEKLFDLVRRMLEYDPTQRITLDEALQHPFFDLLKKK
Protocol: NIH Molecular Libraries Probe Production Centers Network [MLPCN] NIH Chemical Genomics Center [NCGC] MLPCN Grant: 1R03MH084827-01 Assay Submitter (PI): Tom Misteli NCGC Assay Overview: Clk4 (Invitrogen, cat# PV3839) was assayed using ATP and the RS repeat peptide (AnaSpec cat # 61722) as substrates. Following the Clk4 reaction, the remaining ATP levels were detected using Promega Kinase-Glo technology wherein the remaining ATP from the kinase reaction is detected using Ultra-Glo luciferase and D-luciferin which generates a bioluminescence signal from the ATP.
NCGC Assay Protocol Summary: Two uL/well of substrate-buffer solution (100 uM RS peptide, 1 uM ATP, 25 mM Tris pH7.5, 10 mM MgCl2, 0.5 mM EGTA, 2.5 mM DTT, 0.01% Triton X-100 final concentration) was dispensed into 1536-well, assay plates (Greiner, solid white medium-binding plates) with Aurora Discovery BioRAPTR Flying Reagent Dispenser (FRD; Beckton-Dickenson). Using a Kalypsys pin tool equipped with a 1536-pin tool, 23 nL of compound solution was transferred to the assay plate. One uL/ well Clk4-buffer solution (25 nM Clk4, 25 mM Tris pH 7.5, 10 mM MgCl2, 0.5 mM EGTA, 2.5 mM DTT, 0.01% Triton X-100, final concentrations) was then added using the FRD yielding a total kinase reaction volume of 3 uL/ well. After 4.5 hours of room temperature incubation, 3 uL Kinase-Glo reagent was added for a final assay volume of 6 uL/ well. Luminescence was detected with the ViewLux plate reader (Perkin Elmer, Waltham, MA) after 5 min incubation using a 5 second exposure time and 2x binning.

Potency, active:
Cc1cccc(CNc2ncnc3ccc(-c4ccc5c(c4)OCCO5)cc23)c1 501 nM
c1cncc(-c2ccc3ncnc(NCc4ccc5c(c4)OCO5)c3c2)c1 6310 nM
Cc1ccc(CNc2ncnc3ccc(-c4ccoc4C)cc23)o1 368 nM
COc1cccc(-c2ccc3ncnc(NCc4cccc(C)c4)c3c2)c1 891 nM
CN1CCCC1CCNc1ncnc2ccc(-c3ccc4c(c3)OCO4)cc12 (stereo not given) 923 nM
CCN(CCc1cn(C)cn1)c1ncnc2ccc(-c3ccc4c(c3)OCO4)cc12 519 nM
Cn1ccc2cc(-c3ccc4ncnc(NCc5cccnc5)c4c3)ccc21 12600 nM
Cn1cnc(CCNc2ncnc3ccc(-c4ccc5c(c4)OCO5)cc23)c1 232 nM
Cc1nc(CSc2ncnc3ccc(-c4ccc5c(c4)OCO5)cc23)cs1 184 nM
NCCNc1ncnc2ccc(-c3ccc4c(c3)OCO4)cc12 73.3 nM
c1nc(NCc2ccoc2)c2cc(-c3ccc4c(c3)OCO4)ccc2n1 37.7 nM
c1csc(CCNc2ncnc3ccc(-c4ccc5c(c4)OCO5)cc23)c1 46.3 nM
Cc1cccc(-c2ccc3ncnc(NCc4cc(C)cs4)c3c2)c1 14100 nM
c1cncc(CNc2ncnc3ccc(-c4ccc5c(c4)OCCO5)cc23)c1 447 nM
c1cncc(CNc2ncnc3ccc(-c4ccc5c(c4)OCO5)cc23)c1 100 nM
Fc1cccc(CNc2ncnc3ccc(-c4ccccc4Cl)cc23)c1 11200 nM
Cc1occc1CNc1ncnc2ccc(-c3ccc4c(c3)OCO4)cc12 47.5 nM
Cc1nc(CN(C)c2ncnc3cc(-c4ccc5c(c4)OCO5)ccc23)cs1 5330 nM
Cc1csc(CNc2ncnc3ccc(-c4ccc5c(ccn5C)c4)cc23)c1 35500 nM
c1nc(NCC2CCOC2)c2cc(-c3ccc4c(c3)OCO4)ccc2n1 (stereo not given) 58.2 nM
Cn1cncc1CNc1ncnc2ccc(-c3ccc4c(c3)OCO4)cc12 75.2 nM
CC(Nc1ncnc2ccc(-c3ccc4c(c3)OCO4)cc12)c1ccco1 (stereo not given) 119 nM
Cc1occc1-c1ccc2ncnc(NCc3ncc[nH]3)c2c1 463 nM
Cn1ccc2cc(-c3ccc4ncnc(NCc5cccs5)c4c3)ccc21 31600 nM
Cc1nc(CNc2ncnc3ccc(-c4ccc5c(c4)OCO5)cc23)cs1 47.5 nM
Cc1nc(C)c(-c2ccc3ncnc(NCCc4cnc[nH]4)c3c2)s1 3680 nM
Fc1cccc(CNc2ncnc3ccc(-c4ccc5c(c4)OCO5)cc23)c1 100 nM
Cc1csc(CNc2ncnc3ccc(-c4ccc5c(c4)OCO5)cc23)n1 37.7 nM
Cc1cccc(CNc2ncnc3ccc(-c4cccnc4)cc23)c1 3550 nM
COc1cccc(-c2ccc3ncnc(NCc4cccc(F)c4)c3c2)c1 631 nM
c1nc(NCCc2cnc[nH]2)c2ccc(-c3ccc4c(c3)OCO4)cc2n1 10600 nM
c1csc(CNc2ncnc3cc(-c4ccc5c(c4)OCO5)ccc23)c1 11900 nM
CN(Cc1cncn1C)c1ncnc2ccc(-c3ccc4c(c3)OCO4)cc12 292 nM
Cc1ccc(CNc2ncnc3cc(-c4ccc5c(c4)OCO5)ccc23)o1 5980 nM
CCOC(=O)c1ccc(-c2ccc3ncnc(NCc4csc(C)n4)c3c2)o1 654 nM
Cc1nc(CNc2ncnc3ccc(-c4ccoc4C)cc23)cs1 823 nM
Clc1cccc(-c2ccc3ncnc(NCc4cccs4)c3c2)c1 7940 nM
Fc1cccc(CNc2ncnc3ccc(-c4cccc(Cl)c4)cc23)c1 7080 nM
Cc1ccc(CNc2ncnc3ccc(-c4ccc5c(c4)OCO5)cc23)s1 189 nM
CCOC(=O)c1ccoc1-c1ccc2ncnc(NCc3ncc[nH]3)c2c1 10400 nM
